Source: PubChem BioAssay (National Center for Advancing Translational Sciences (NCATS))
AmpC inh no detg – blocks E. coli AmpC beta-lactamase in detergent-free assay. P00811. 0.52% of 330,000 active. AmpC nitrocefin hydrolysis, absorbance 480 nm, 0.0001% Triton. Potency, µM (doses to about 57.1 µM), inactives show at the highest dose activity change, negative = inhibition, usual class: inhibitors. AID 485341;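 further: plate controls were no compound for no effect and no enzyme for full effect; nearly all actives have a fitted effect of over 20% in size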
Target sequence (P00811 whole entry, looked up): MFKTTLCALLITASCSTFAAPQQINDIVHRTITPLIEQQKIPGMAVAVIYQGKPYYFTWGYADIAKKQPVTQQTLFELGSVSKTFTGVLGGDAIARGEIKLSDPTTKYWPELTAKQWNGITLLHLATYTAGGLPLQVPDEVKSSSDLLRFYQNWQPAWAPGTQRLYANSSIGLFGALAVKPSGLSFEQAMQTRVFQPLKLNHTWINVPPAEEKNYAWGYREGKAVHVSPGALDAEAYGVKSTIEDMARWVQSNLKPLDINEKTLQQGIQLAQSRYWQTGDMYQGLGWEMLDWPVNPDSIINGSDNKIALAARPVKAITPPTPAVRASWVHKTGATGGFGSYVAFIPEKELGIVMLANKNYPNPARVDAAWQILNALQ
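AmpC (5.3 nM in the dispensed reagent) in 20 mM phosphate pH 7.0 with 0.01% (detergent screen) or 0.0001% Triton X-100 was preincubated with compounds for 15 min at room temperature. Nitrocefin was then added from an 800 uM solution, and hydrolysis was followed at 480 nm.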
AmpC inh detg – AmpC beta-lactamase inhibition with detergent present; P00811; Potency, µM (series often up to 114 µM), for the others: at the highest dose activity change, negative = inhibition, hits mostly inhibitors; 0.041% of 370,000 active; AmpC hydrolysis of nitrocefin, absorbance 480 nm, 0.01% Triton;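 further: 0% = no-compound wells and -100% = no-enzyme wells; nearly all actives have a fitted effect of over 25% in size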
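20 mM phosphate pH 7.0 + 0.01% (detergent screen) or 0.0001% Triton X-100; 5.3 nM AmpC reagent; cpd preinc 15 min RT; nitrocefin (800 uM stock) to start; A480 q20 s × 4 min; Activity was normalised to no-enzyme and no-compound control wells.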
Sm TGR block – S. mansoni TGR enzyme inhibition | 3% of 360,000 active | purified TGR, DTNB reduction, TNB absorbance 405 nm | Potency, µM (highest dose often 114 µM), for the others: top-dose activity change, negative = inhibition, hits mostly inhibitors; further: nearly all actives have a fitted effect of over 60% in size
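TGR 20 nM + NADPH 100 uM (dispensed conc.), cpd preinc 15 min RT; start with NADPH (500 uM addition) then DTNB (15 mM addition). Kinetic TNB absorbance, 405 nm filter. Four-parameter Hill fit across titration.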
Starred values were filed as active, the others as inactive; ? = inconclusive; · = not tested or not shown; [ ] = another dose, or the depositor's remark. The list is not random: actives were taken first. Their share in the collection is about 3.3%. The call rests on the fitted dose curve; in most records, active means well fitted curve in the direction sought with a large enough effect; inconclusive means small, poorly fitted or top-dose-only effect, or another doubt; inactive means no such curve, though single readings can be large; an effect the other way counts as inactive or inconclusive. Unless noted, on the % scale 0 is the no-effect control and ±100 the full control effect; potency means the concentration at half of the fitted maximal effect.

SMILES	AmpC inh no detg	AmpC inh detg	Sm TGR block
O=C(NNc1cc(Br)c(O)c(Br)c1)c1ccccc1	-29%	-9%	18µM*
CCCCc1ncc(CN2CCC(n3nccc3NC(=O)c3ccccc3OC)CC2)[nH]1	63%	-13%	-18%
COc1ccc(OC)c(NC(=O)COC(=O)/C=C/c2ccco2)c1	-31%	·	·
CCOC(=O)c1c(C)oc2c1cc(O)c1ccccc12	-29%	-2%	-20%
CCCCNc1nc2ccccc2n1CC(=O)Nc1c(C)cccc1CC	20µM*	-7%	-15%
Cc1nc(NS(=O)(=O)c2ccccc2)sc1NC(=O)Nc1ccccc1	-40%	2%	·
CCCN(CC(=O)Nc1ccccc1C)C(=O)c1ccc(-c2ccc([N+](=O)[O-])cc2)o1	-7%	3%	6.3µM*
Cc1cccc(-c2nc(CS(=O)CC(=O)NCCc3ccc(Cl)cc3)c(C)o2)c1 (configuration not stated)	139%	?	?
COc1ccccc1N1CCN(Cc2cc(COC(C)C)c3cccnc3c2O)CC1	·	17%	?
CC1C(=O)N2CCCc3cc(NC(=O)c4ccccc4Br)cc1c32 (configuration not stated)	-21%	?	0%
O=C(O)COc1ccccc1C(Nc1cccnc1)c1cc(Cl)c2cccnc2c1O (configuration not stated)	60%	-10%	1µM*
Cc1nc(C)c(C(=O)OCC(=O)NCc2ccccc2Cl)s1	-5%	·	·
Cc1ccc(NC(=O)c2ccccc2)cc1	-20%	3%	-25%
CCN(CCO)C1CC(=O)N(c2ccccc2C)C1=O (configuration not stated)	-11%	?	6.3µM*
NC(=O)C1(N2CCCCC2)CCN(C2CC(=O)N(Cc3cccs3)C2=O)CC1 (configuration not stated)	-6%	?	50µM*
O=C(CN1CCN(c2ccccc2O)CC1)Nc1ccc2c(c1)CCC2	31%	-2%	0%
O=C(CC1SC(=Nc2ccccc2)N(CCCO)C1=O)Nc1ccc(Cl)cc1 (configuration not stated)	157%	-2%	-8%
COc1ccc(Cl)cc1NC(=O)c1c(NCc2cccnc2)sc2c1CCCC2	·	6%	20µM*
COC(=O)c1ccccc1-n1c(CCC(=O)O)ccc1-c1ccc(F)cc1	-13%	-3%	?
O=C1CC(N2CCN(c3ccc(F)cc3)CC2)C(=O)N1c1ccc(F)cc1 (configuration not stated)	3%	-10%	-13%
Cc1ccc(NNC(N)=S)cc1Cl	-26%	-12%	40µM*
COc1ccc(N2C(=O)CC(N3CCC(O)(c4cccc(C(F)(F)F)c4)CC3)C2=O)cc1 (configuration not stated)	43%	-9%	40µM*
CCCN(C(=O)CSc1nc2ccccc2n1CC)C1CCS(=O)(=O)C1 (configuration not stated)	-26%	5%	-7%
CCOC(=O)Nc1ccc(Oc2ccccc2)cc1	-17%	2%	18%
CC(C)=CCc1c(O)cc2c(c1O)C(=O)CC(c1ccc(O)cc1)O2 (configuration not stated)	?	-3%	-16%
SMILES	AmpC inh no detg	AmpC inh detg	Sm TGR block
COc1cccc(Nc2ncnc3nc[nH]c23)c1	3.2µM*	?	3%
COc1ccc(N2CCN(C3CCCN(Cc4ccc(F)cc4Cl)C3)CC2)cc1 (configuration not stated)	0%	?	-9%
Cc1noc(C)c1C(=O)NCCc1c(C)[nH]c2ccccc12	-6%	0%	-20%
S=C(NCc1ccccc1)Nc1cccc2cnccc12	-19%	-9%	?
CC1CCN(S(=O)(=O)c2cn(CC(=O)Nc3ccc(OC(F)(F)F)cc3)cn2)CC1	3%	-14%	-1%
CCOCCCN(C(=O)Cn1nnc2ccccc21)C(C(=O)NCc1ccco1)c1ccncc1 (configuration not stated)	-2%	?	16µM*
COc1ccc(CNc2nc(-c3ccccc3)nn2S(=O)(=O)c2ccccc2)cc1	·	-8%	8%
Cc1ccc(NC(=O)C2=C(c3ccccc3)S(=O)(=O)CCS2(=O)=O)cc1	-20%	-9%	0.32µM*
COc1ccccc1/C=C/C=N/NC(=O)c1cc(-c2ccco2)[nH]n1	?	-3%	7.1µM*
O=C1CCc2cc(S(=O)(=O)NCCc3ccccc3)cc3c2N1CC3	-11%	?	-1%
NS(=O)(=O)c1ccc(NC(=O)CSc2nnc3n2CCCCC3)cc1	-16%	·	·
O=C1/C(=C/c2cccnc2)SC(=S)N1N1CCOCC1	-9%	3%	2.8µM*
Cc1ccc(S(=O)(=O)N2CCC(C(=O)N[C@@H](C)C(=O)Nc3ccc4c(c3)OCO4)CC2)cc1	8%	35µM*	-14%
COc1ccc2c(c1)c1c(c(=O)n(CCc3ccccc3)c(=O)n1Cc1cccc(F)c1)n2C	·	17%	9%
Cc1cc2cc(C(c3nnnn3Cc3ccco3)N3CCc4ccccc4C3)c(=O)[nH]c2cc1C (configuration not stated)	-21%	-2%	3.5µM*
O=C(Nc1ccc(-c2csc(Nc3ccc(Cl)cc3)n2)cc1)c1cccc(C(F)(F)F)c1	?	-9%	-2%
COc1cccc(NC(=O)C2CCN(S(=O)(=O)c3ccc4[nH]c(=O)oc4c3)CC2)c1	-30%	?	0%
CC(=O)N1CCCc2cc(S(=O)(=O)N3CCN(c4cccc(C(F)(F)F)c4)CC3)ccc21	·	3%	-3%
O=C(CCn1c(=O)oc2ccccc21)Nc1ccc2c(c1)OCCO2	-29%	13%	11%
COc1ccc(-c2nc(CS(=O)(=O)CC(=O)NC3CCCCCC3)c(C)o2)cc1	55%	3%	?
COc1ccc(CCN2CCCC(CN(C)Cc3cc(Cl)c(O)c(OC)c3)C2)cc1 (configuration not stated)	15%	-11%	50µM*
COc1ccc(NC(=O)C(=O)NNC(=O)c2ccc(Cl)cc2Cl)cc1	-22%	-3%	5%
NC(=O)C1(N2CCCCC2)CCN(C2CC(=O)N(CCc3ccccc3)C2=O)CC1 (configuration not stated)	·	1%	?
COc1ccc(N2CCN(C(=O)CN3C(=O)NC(C)(C4CC4)C3=O)CC2)cc1 (configuration not stated)	-19%	2%	-2%
